# Results reported in PMC5540273 (PLoS ONE, 2017).
# How the values were obtained:
# Conditions in all cases: concentration: 1 μM,replicates: in singlicate; n = 1
# CSNK1G1 = test system: CSNK1G1
# CSNK1G2 = test system: CSNK1G2
# CSNK1G3 = test system: CSNK1G3
# CSNK2A1 = test system: CSNK2A1
# CSNK2A2 = test system: CSNK2A2
# CTK = test system: T1, CTK
# T1 construct: gene MATK
# DAPK1 = test system: DAPK1
# DAPK2 = test system: DAPK2
# DAPK3 = test system: DAPK3
# DCAMKL1 = test system: T2, DCAMKL1
# T2 construct: gene DCLK1
# DCAMKL2 = test system: T3, DCAMKL2
# T3 construct: gene DCLK2
# DCAMKL3 = test system: T4, DCAMKL3
# T4 construct: gene DCLK3
# DDR1 = test system: DDR1
# DDR2 = test system: DDR2
# DLK = test system: T5, DLK
# T5 construct: gene MAP3K12
# DMPK2 = test system: T6, DMPK2
# T6 construct: gene CDC42BPG
# DMPK = test system: DMPK
# DRAK1 = test system: T7, DRAK1
# T7 construct: gene STK17A
# DRAK2 = test system: T8, DRAK2
# T8 construct: gene STK17B
# DYRK1A = test system: DYRK1A
# 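Further: KINOMEscan kinase panel screen.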
SMILES,%Inh (CSNK1G1) [%],%Inh (CSNK1G2) [%],%Inh (CSNK1G3) [%],%Inh (CSNK2A1) [%],%Inh (CSNK2A2) [%],%Inh (CTK) [%],%Inh (DAPK1) [%],%Inh (DAPK2) [%],%Inh (DAPK3) [%],%Inh (DCAMKL1) [%],%Inh (DCAMKL2) [%],%Inh (DCAMKL3) [%],%Inh (DDR1) [%],%Inh (DDR2) [%],%Inh (DLK) [%],%Inh (DMPK2) [%],%Inh (DMPK) [%],%Inh (DRAK1) [%],%Inh (DRAK2) [%],%Inh (DYRK1A) [%]
C[C@@H](Oc1cc(-n2cnc3ccc(-c4ccncc4)cc32)sc1C(N)=O)c1ccccc1Cl [GSK483724],9,14,29,52,89,0,0,0,19,88,18,0,37,8,17,2,47,81,0,82
FC(F)(F)c1cc(Br)cc(Nc2nccc(-c3cnn4ncccc34)n2)c1 [GW810578],13,31,0,0,32,0,2,1,18,19,15,16,0,16,0,20,15,8,36,99.6
Cn1ccc2ncnc(Oc3ccc(NC(=O)Nc4cnn(C(C)(C)C)c4)c(Cl)c3)c21,0,32,0,0,38,20,8,0,0,10,5,2,100,100,0,0,15,0,3,11
C[C@@H]1CNc2c(sc3ccc4nc(-c5ccc(O)cc5)ccc4c23)C(=O)N1,29,38,32,48,43,43,35,34,26,37,0,54,0,16,0,0,0,100,100,98.9
CC(C)S(=O)(=O)N1CCN(Cc2ccc3c(c2)nc(NC(=O)c2ccsc2)n3C[C@H](O)c2ccccc2)CC1 [GW635815],16,5,20,6,37,0,0,0,31,0,0,9,46,19,69,0,0,72,11,48
O=C1NCCc2[nH]c(-c3ccncc3)cc21,51,93.7,83,64,59,24,77,66,81,16,0,91.8,17,0,8,0,13,97.2,100,99.7
C[C@@H](Oc1cc(-n2cnc3cc(-c4cnn(C)c4)ccc32)sc1C(N)=O)c1ccccc1Cl [GSK580432],30,0,15,7,67,0,75,43,34,10,10,0,42,3,29,1,45,6,15,18
COc1cc2c(Nc3ccc(NC(=O)c4ccccc4)cc3)ncnc2cc1OCCCN1CCOCC1 [GSK301329],0,0,3,9,14,32,0,0,0,13,26,0,0,0,89,0,0,0,0,25
O=C(Nc1cccc(C(F)(F)F)c1)c1cccc(Oc2ccc3nccn3n2)c1,1,10,1,0,0,69,0,0,0,0,6,9,97.1,95.9,0,1,13,0,0,5
CS(=O)c1ccc(-c2coc3ccc(-c4n[nH]c(=O)o4)cc23)cc1 (centres unmarked),0,20,5,100,99.8,0,52,67,59,3,0,0,0,15,0,0,29,61,100,66
